High-throughput results as filed in PubChem.
Only some compounds are listed: those with a hit (about 3.2% of all), similar ones and a draw of the others.
PfG6PD inh = PfG6PD enzyme inhibitors, primary screen, biochemical, fluorescence intensity, uHTS | AID 504690, 2011 | PfGluPho enzyme, NADPH resazurin-diaphorase fluorescence | 0.78% of 350,000 active | glucose-6-phosphate dehydrogenase-6-phosphogluconolactonase (Plasmodium falciparum 3D7) | inhibition, % at 20 µM;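 active means inhibition reaching at least a set limit at 20 µM in the primary screen, cut at about 59% in these data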;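 further: 0% = DMSO wells with substrate and 100% = DMSO wells lacking glucose-6-phosphate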
CRFR2-BP antag = antagonists of CRF-BP/CRF-R2 complex, primary screen, cell-based, HEK293, calcium dye fluorescence, uHTS | CRF-induced calcium fluorescence | inhibition, % at 11.8 µM | 0.59% of 350,000 active | AID 588475, 2011;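 active means inhibition of the ligand-induced calcium signal above about 50% at the single tested concentration, limit read from the data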
H9c2 protect = cardioprotection against H2O2-induced cell death, primary screen, uHTS, H9c2 cells, ATPLite luminescence | H9c2 cardiomyocytes, H2O2 injury protection, 2 h | 0.63% of 360,000 active | protection from H2O2 cell death, % at 20 µM;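 active means compounds giving at least 50% protection of heart cells from peroxide-induced death in the single-dose screen, raw or plate-pattern-corrected value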;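 further: 0% = DMSO wells with peroxide and 100% = DMSO wells without peroxide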
CRFBP-R2 agonist = agonists of CRF-BP/CRF-R2 complex, primary screen, cell-based, HEK293, calcium dye fluorescence, uHTS; CRF-binding protein / CRF receptor 2 complex (human); 0.46% of 350,000 active; AID 588473, 2011; calcium dye fluorescence (FLIPR); percent of saturating CRF peptide response; activation, % at 13.2 µM;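 active means activation of at least 50%, plus an integration ratio under a set limit after plate pattern correction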;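 further: plate controls were neutral control wells without compound for no effect and CRF at EC100 for full effect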
aDG glyco up = activators of alpha-DG glycosylation, primary screen, uHTS, Pro5-aDG cells, AlphaScreen | activation, % at 10 µM | 0.22% of 360,000 active | alpha-DG glycosylation AlphaScreen (IIH6); 0% Pro5, 100% B10-LARGE cell signal;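 active means activation of at least 8% versus controls, or a plate z-score of at least 8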;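 further: Pro5 are CHO cells carrying HIG-tagged alpha-DG that lacks glycosylation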
FAS TE block = FAS thioesterase domain inhibitors, primary screen, biochemical, fluorescence intensity, uHTS; Fatty acid synthase (Homo sapiens), P49327; recombinant FAS-TE, OMFH fluorogenic substrate, fluorescence endpoint; inhibition, % at 15 µM; 0.67% of 360,000 active; AID 602261, 2012;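 active means compounds whose normalised, plate-corrected inhibition of enzyme fluorescence in the single-dose primary screen is 50% or more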;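 further: 0% = DMSO with enzyme and 100% = substrate without enzyme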
PfG6PD confirm = PfG6PD inhibitors, hit retest, confirmation, biochemical, fluorescence intensity, single concentration; shares compounds with PfG6PD inh; recombinant PfGluPho, NADPH-diaphorase-resazurin fluorescence; inhibition, % at 20 µM; 34% of 2,400 active; AID 504753, 2011;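 active means inhibition of at least 50% at 20 µM in any single replicate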;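 further: 0% = DMSO with substrate and 100% = DMSO lacking glucose-6-phosphate substrate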
Diaph ctr 10uM = diaphorase inhibitors and chemical oxidizers, confirmation, counter-screen for P. falciparum G6PD inhibitor project, biochemical, fluorescence intensity, 10 µM NADPH | diaphorase-coupled resazurin reduction, NADPH 10 uM | 39% of 820 active | shares compounds with PfG6PD inh | inhibition, % at 20 µM;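 active means average inhibition reaching 50% or more with the compound at 20 µM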;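 further: resorufin red fluorescence formed as diaphorase reduces resazurin using NADPH; 0% = DMSO with enzyme and 100% = DMSO without enzyme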
Diaph ctr 30uM = diaphorase inhibitors and chemical oxidizers, confirmation, counter-screen for P. falciparum G6PD inhibitor project, biochemical, fluorescence intensity, 30 µM NADPH | shares compounds with PfG6PD inh | Diaphorase/resazurin coupled assay, resorufin fluorescence | inhibition, % at 20 µM | 29% of 820 active | AID 504863, 2011;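 active means inhibition averaging 50% or more, tested at 20 µM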;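 further: 0% = DMSO with enzyme and 100% = DMSO wells lacking diaphorase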
* = called active by the depositor.

Cc1cccc(NC(=O)C(=O)NCC2CCCO2)c1 (stereo unspecified) was read as PfG6PD inh -1, CRFR2-BP antag 6, H9c2 protect 2, CRFBP-R2 agonist -2, aDG glyco up 0 and FAS TE block -6.
O=C(CNC(=O)c1ccc(Br)cc1)NCC(=O)OCC(=O)c1ccc([N+](=O)[O-])cc1 was read as PfG6PD inh 67*, CRFR2-BP antag 3, H9c2 protect 0, CRFBP-R2 agonist 0, aDG glyco up 0, FAS TE block -7, PfG6PD confirm 57*, Diaph ctr 10uM -5 and Diaph ctr 30uM -8.
O=C(NCc1ccco1)c1cccnc1-c1nc2ccccc2s1 was read as PfG6PD inh 60*, CRFR2-BP antag -66, H9c2 protect 7, CRFBP-R2 agonist -2, aDG glyco up 0, FAS TE block -3 and PfG6PD confirm 25.
For O=c1[nH]c2cc3c(cc2cc1CN(Cc1ccccc1)Cc1nnnn1Cc1ccco1)OCCO3 the results were PfG6PD inh 76*, CRFR2-BP antag -7, H9c2 protect 26, CRFBP-R2 agonist -1, aDG glyco up 0, FAS TE block 0 and PfG6PD confirm -6.
For Clc1ccc2[nH]cc(-c3nnnn3-c3ccccc3)c2c1 the results were PfG6PD inh 96*, CRFR2-BP antag -6, H9c2 protect -6, CRFBP-R2 agonist -1, aDG glyco up 0, FAS TE block 4 and PfG6PD confirm 36.
`CN(NC1CC(=O)N(c2ccccc2)C1=O)c1ccccc1` (stereo unspecified) gave PfG6PD inh -3, CRFR2-BP antag 4, H9c2 protect 8, CRFBP-R2 agonist 4, aDG glyco up 0 and FAS TE block -5.
For Cc1cccc(OCC(=O)NCC(=O)N/N=C/c2c(C)[nH]c3ccccc23)c1 the results were PfG6PD inh 63*, CRFR2-BP antag 5, H9c2 protect 17, CRFBP-R2 agonist 0, aDG glyco up 0, FAS TE block 1 and PfG6PD confirm 26.
Screening N#Cc1c(/N=C/C=C/c2ccccc2)sc2c1CCCC2 returned PfG6PD inh 60*, CRFR2-BP antag -30, H9c2 protect -4, CRFBP-R2 agonist -6, aDG glyco up 0, FAS TE block 15 and PfG6PD confirm 16.
Screening Cc1ccc([C@H]2C(C(=O)O)=CC[C@@H](c3cccc(C)c3)N2S(=O)(=O)c2ccc(C)cc2)cc1 returned PfG6PD inh -13, CRFR2-BP antag 12, H9c2 protect -4, CRFBP-R2 agonist -1, aDG glyco up 0 and FAS TE block -1.
CC(/C=C1\SC(=S)N(NS(=O)(=O)c2ccc(C)cc2)C1=O)=C\c1ccccc1 was read as PfG6PD inh -6, CRFR2-BP antag -9, H9c2 protect -7, CRFBP-R2 agonist -2, aDG glyco up 0 and FAS TE block 35.
`CCCCn1c(O)c2n(c1=O)Cc1ccccc1N=C2c1ccc(OC)cc1` gave H9c2 protect 0, aDG glyco up 0 and FAS TE block 1.
Screening CN(Cc1ccccc1)C(=O)COC(=O)CCC(=O)c1ccc(Cl)cc1 returned PfG6PD inh -1, CRFR2-BP antag -8, H9c2 protect 0, CRFBP-R2 agonist -3, aDG glyco up 0 and FAS TE block 5.
